Consider 5 compounds from PubChem BioAssay.

Results filed as inconclusive are left out. Activity calls are given as the source filed them.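 How the source made its calls, unless noted: active means inhibition over a set limit, the all-compound mean plus 3 SD, in both replicate runs; inconclusive means over that limit in just one replicate run; inactive means at or under that limit in both runs.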

As a reminder, the viability is a read-out of living cells in per cent, often relative to untreated cells. By inhibition is commonly meant the change of the read-out against control, counted positive when it falls.

Assay [1] can be described thus: reducers of endogenous Her2 protein level, primary screen, SKBR3 breast tumor cells, AlphaScreen, ATP viability (AID 461;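 active means Her2 level under about 52% in both replicate screens, with viability over 70% of control, limit read from the data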;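 on Her2 level: lower value means less Her2 protein in the cells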;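 on viability: percent of carrier control wells set as 100% viability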). The settings on record: 18-24 h, measured here: SKBR3 viability, ATP luminescence, at 10 µM. On the technique in general: In Alpha technology, singlet oxygen from a donor bead excites a nearby acceptor bead.
In assay [2] the target is Receptor tyrosine-protein kinase erbB-2 (Homo sapiens) (UniProt P04626). The assay is described as above. Conditions: 18-24 h, at 10 µM, stronger effect = lower value.
A short description of assay [3]: SK-BR-3 cell growth inhibitors, pilot screen, 24 h, human (AID 572;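 active means viability at or below 10% of carrier control in both of two separate runs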;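 further: compound exposure lasted between 18 and 24 h rather than exactly 24 h; 100% = carrier-treated control wells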). The settings on record: SK-BR-3 viability, CellTiter-Glo luminescence, at 10 µM, stronger effect = lower value. Background: In ATP-based viability assays light output follows the ATP content of the culture.
Assay [4] can be described thus: HUVEC growth inhibition – cell-based, human, primary screen (AID 575;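 active means viability at or below 30% in both replicate assays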;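 further: 100% = median of untreated cell wells with 0.1% DMSO on each plate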). The settings on record: HUVEC proliferation, CellTiter-Glo luminescence, 72 h; at 10 µM; stronger effect = lower value.
The nature of assay [5]: growth inhibitors of H69AR lung tumor, primary screen, human, duplicate replicates (AID 580;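 active means viability at or under a set limit in both replicates, limit being median viability minus 3 SD, cut at about 48% in these data, passing the limit was not always enough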;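 further: 100% = mean luminescence of untreated wells and 0% = no signal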). The settings on record: H69AR lung tumor cells viability, ATP luminescence, 72 h; at 10 µM; stronger effect = lower value.
Assay [6] is described as follows: reversal of MRP1-mediated doxorubicin resistance, pilot screen, H69AR cells, doxorubicin co-treatment (AID 601;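 active means viability loss from added drug above about 55%, and viability with drug at most 40%, in both replicates, limit read from the data, passing the limit was not always enough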). Conditions: CellTiter-Glo, 72 h, at 10 µM; for differential viability (reversal): stronger effect = higher value.
Assay [7] in a line: 384-well plate pilot, post-Golgi transport modulator project, inhibition of yeast transport mutant growth (AID 636; in the data active means inhibition above about 31%). Conditions: absorbance 615 nm, about 18 h, stronger effect = higher value.
The nature of assay [8]: growth suppression of yeast trafficking mutant, preliminary HTS, modulators of trafficking downstream of Golgi apparatus project, 1536-format plate, OD 615 nm (AID 637; in the data active means inhibition above about 30%). The settings on record: yeast transport mutant growth, absorbance 615 nm, 18 h; stronger effect = higher value.
A short description of assay [9]: OD615 S. cerevisiae growth inhibition, permissive medium, pilot counter-assay, permissive growth control for S. cerevisiae lifespan shortening project (AID 705;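 active means growth inhibition above 25% in both replicates, a cutoff set 3 SD above the mean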). The settings on record: OD615, 24 h, at 10 µM, stronger effect = higher value.
Assay [10] can be described thus: Restrictive medium S. cerevisiae growth inhibition, OD615, pilot screen of yeast lifespan reduction project, restrictive growth control (AID 706;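 active means growth inhibition above a set limit, 3 SD over mean compound inhibition, in both replicates, cut at about 43% in these data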;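 further: modified DeaD lifespan yeast strain shifted to restrictive glucose medium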). Conditions: OD615, 48 h, at 10 µM, stronger effect = higher value.
The nature of assay [11]: viability gain of MRP-1-high H69AR cells under doxorubicin, pilot screen, MRP-1 activator project, CellTiter-Glo, duplicate (AID 807;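 active means viability increase at or above a cutoff of the median across tested compounds plus 3 SD, cut at about 8.5% in these data, passing the limit was not always enough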;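 further: compound pretreatment 18-22 h then 72 h combined with doxorubicin; 0% = doxorubicin alone and 100% = vehicle without doxorubicin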). Conditions: H69AR viability with doxorubicin, CellTiter-Glo luminescence; at 10 µM; stronger effect = higher value.
A short description of assay [12]: growth suppression of beta-catenin knockout HCT116, pilot screen, human colon tumor cells (AID 823;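 active means cell viability at or below a set limit in both duplicate runs, the limit being the all-compound median minus 4 SD, cut at about 23% in these data, passing the limit was not always enough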;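 further: 0% = wells killed by 20 µM Hyamine and 100% = untreated DMSO cell wells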). The settings on record: CellTiter-Glo, 60 h, at 10 µM, stronger effect = lower value.
The nature of assay [13]: growth suppression of PTEN-deleted HCT116, pilot screen, cell-based, HCT116 clonal line, CellTiter-Glo (AID 824;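 active means viability at or below 27.92% in each of two runs, the all-compound median minus 4 SD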;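 further: 0% = 20 µM Hyamine control and 100% = vehicle cell control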). Conditions: 60 h, at 10 µM, stronger effect = lower value.
The nature of assay [14]: inhibitors of the yeast RAM network, pilot screen, dse1pr::URA3 reporter, 5-FOA selection (AID 869).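 Further: 0% = DMSO wells with no growth and 100% = 10 µM 1-NA-PP1 with full growth; RAM network block rescues cells from 5-FOA so hits raise OD615 growth.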 Conditions: S. cerevisiae dse1pr::URA3 5-FOA growth, OD615, 2 d; at 10 µM; stronger effect = higher value; strain carries analog-sensitive mutant Cbk1 kinase.
The nature of assay [15]: RAM signaling pathway blockade in yeast – S. cerevisiae, Pdr1DBD-CYC8 efflux-inhibited sensitized strain, primary screen (AID 1298;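 active means RAM network inhibition above 8.4% in each of two replicates, 3 SD over the compound average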;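 further: 0% = DMSO untreated cells without growth and 100% = 10 µM 1-NA-PP1 full growth; higher means more yeast growth rescued from 5-FOA killing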). Conditions: S. cerevisiae cbk1-as DSE1-URA3 strain, 5-FOA growth OD615, 2 d; at 50 µM; stronger effect = higher value.
Where [16] appears, read: H69AR cells + 2 uM doxorubicin, measured here: viability with 2 uM doxorubicin, stronger effect = lower value.
[17] abbreviates: H69AR cells, compound alone cytotoxicity.

Receptor tyrosine-protein kinase erbB-2 (Homo sapiens), sequence (P04626 whole entry, looked up): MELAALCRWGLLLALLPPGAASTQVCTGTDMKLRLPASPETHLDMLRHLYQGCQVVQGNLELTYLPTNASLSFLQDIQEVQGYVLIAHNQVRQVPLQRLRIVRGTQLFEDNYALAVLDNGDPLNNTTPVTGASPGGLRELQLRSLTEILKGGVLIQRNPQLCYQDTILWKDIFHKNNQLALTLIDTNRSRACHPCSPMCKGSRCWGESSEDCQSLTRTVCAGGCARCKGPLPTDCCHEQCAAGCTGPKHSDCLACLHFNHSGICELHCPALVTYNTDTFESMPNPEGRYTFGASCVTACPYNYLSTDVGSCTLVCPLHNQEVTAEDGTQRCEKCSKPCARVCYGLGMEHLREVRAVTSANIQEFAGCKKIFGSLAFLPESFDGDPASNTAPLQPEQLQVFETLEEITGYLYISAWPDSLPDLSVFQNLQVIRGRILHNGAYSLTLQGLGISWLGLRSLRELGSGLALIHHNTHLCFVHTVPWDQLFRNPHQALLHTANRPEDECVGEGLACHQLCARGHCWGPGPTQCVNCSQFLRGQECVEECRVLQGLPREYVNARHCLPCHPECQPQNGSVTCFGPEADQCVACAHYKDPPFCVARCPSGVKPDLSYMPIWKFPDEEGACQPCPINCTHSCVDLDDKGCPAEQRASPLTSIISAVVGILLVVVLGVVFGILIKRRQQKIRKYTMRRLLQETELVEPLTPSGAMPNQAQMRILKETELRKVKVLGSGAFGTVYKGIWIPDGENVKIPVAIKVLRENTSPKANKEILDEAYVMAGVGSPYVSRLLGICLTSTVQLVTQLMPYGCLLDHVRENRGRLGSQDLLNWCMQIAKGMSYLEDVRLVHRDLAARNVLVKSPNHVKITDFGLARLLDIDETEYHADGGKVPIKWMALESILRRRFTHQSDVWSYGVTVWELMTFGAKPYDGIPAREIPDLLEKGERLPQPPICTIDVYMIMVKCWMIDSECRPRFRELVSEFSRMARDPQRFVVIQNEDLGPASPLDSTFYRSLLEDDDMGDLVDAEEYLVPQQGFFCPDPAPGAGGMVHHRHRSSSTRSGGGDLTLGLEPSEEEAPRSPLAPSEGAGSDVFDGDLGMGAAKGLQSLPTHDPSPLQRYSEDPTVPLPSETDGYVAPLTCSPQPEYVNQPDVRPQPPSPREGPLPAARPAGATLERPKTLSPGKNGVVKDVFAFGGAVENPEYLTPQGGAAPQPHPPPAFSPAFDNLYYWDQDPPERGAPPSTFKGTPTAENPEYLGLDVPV

In the case of `CN1CCN(C(=O)C2CCN(S(=O)(=O)c3ccc4c(c3)oc(=O)n4C)CC2)CC1`, the viability in assay [1] is 89%; in assay [3] it was 89% (inactive); in assay [4] it was 94.4% (inactive); in [5], 107% (inactive); in assay [6] (setting [16]) it was 92.4%; in assay [6] (setting [17]) it was 107%. In addition, the viability in [12] and in assay [13] was 102% (inactive) each time. In addition, the Her2 level in [2] was 104% (inactive). In addition, in assay [6] (H69AR cells + 2 uM doxorubicin), the differential viability (reversal) is 14.3% (inactive). The inhibition was -2.95% (inactive) in assay [7], 9.5% (inactive) in assay [8] and 2.46% (inactive) in assay [14]. The growth inhibition in assay [9] was -6.74% (inactive); in [10] it was -5.41% (inactive). Moreover, in assay [11], the viability increase is 1.79% (inactive). Moreover, the RAM network inhibition in [15] is 3.79% (inactive).

On to `CCCc1nnc(NC(=O)NCCN2C(=O)C3C4C=CC(C4)C3C2=O)s1` (stereo not given), for which the viability in assay [1] was 110%; in [3], 110% (inactive); in assay [4], 96.6% (inactive); in assay [5] it was 97.8% (inactive); in [6] (setting [16]), 92.2%; in [6] (setting [17]) it was 97.8%. The viability in assay [12] and in assay [13] was 101% (inactive) throughout. Moreover, in assay [2], the Her2 level was 121% (inactive). Moreover, in [6] (H69AR cells + 2 uM doxorubicin), the differential viability (reversal) was 5.61% (inactive). The inhibition was 1.87% (inactive) in [7], -13% (inactive) in assay [8] and -0.135% (inactive) in assay [14]. For the same compound, the growth inhibition in assay [9] was -2.99% (inactive); in assay [10], 6.19% (inactive). Moreover, the viability increase in assay [11] is -0.68% (inactive). Besides, the RAM network inhibition in assay [15] was 3.27% (inactive).

On to `CCCCCn1c(=O)[nH]c2cc(C(=O)NCCN3CCOCC3)ccc2c1=O`, for which the viability in assay [1] was 99.5%; in assay [3] it was 99.5% (inactive); in assay [4], 114% (inactive); in assay [5] it was 105% (inactive); in [6] (setting [16]), 88.5%; in [6] (setting [17]), 105%. Also, the viability in assay [12] was 92.5% (inactive); in [13], 87.9% (inactive). Besides, the Her2 level in assay [2] is 88% (inactive). Besides, the differential viability (reversal) in assay [6] (H69AR cells + 2 uM doxorubicin) was 16.1% (inactive). The results for the inhibition in assay [7], in assay [8] and in [14] were -7.03% (inactive), 0.33% (inactive) and 1.83% (inactive), respectively. Moreover, the results for the growth inhibition in [9] and in [10] were -26.4% (inactive) and -10.6% (inactive), respectively. Besides, the viability increase in [11] was -0.3% (inactive). Besides, in assay [15], the RAM network inhibition is 5.23% (inactive).

As to `COC(=O)C1=C(C)Nc2nnnn2C1c1ccc(Cl)cc1Cl` (stereo not given), the viability in [1] was 110%; in [3], 110% (inactive); in assay [4] it was 114% (inactive); in assay [5] it was 93.3% (inactive); in assay [6] (setting [16]) it was 98.4%; in assay [6] (setting [17]), 93.3%. Besides, the viability in [12] is 98% (inactive); in assay [13], 91.5% (inactive). Also, the Her2 level in [2] was 80% (inactive). In assay [6] (H69AR cells + 2 uM doxorubicin), the differential viability (reversal) was -5.04% (inactive). Moreover, the figures for the inhibition in assay [7], in assay [8] and in assay [14] were -1.97% (inactive), -0.63% (inactive) and 0.54% (inactive), respectively. Moreover, the growth inhibition was 2.67% (inactive) in assay [9] and -1.33% (inactive) in assay [10]. Also, the viability increase in [11] is -5.06% (inactive). For the same compound, the RAM network inhibition in assay [15] was 0.11% (inactive).

Regarding `COC(=O)C1=C(N)OC2=C(C(=O)CCC2)C1c1cccs1` (stereo not given), the viability in assay [1] is 110%; in assay [3] it was 110% (inactive); in assay [4] it was 93.7% (inactive); in assay [5], 101% (inactive); in assay [6] (setting [16]), 83.2%; in [6] (setting [17]), 101%. The viability was 94.9% (inactive) in [12] and 92.9% (inactive) in assay [13]. In [2], the Her2 level was 85% (inactive). In addition, in assay [6] (H69AR cells + 2 uM doxorubicin), the differential viability (reversal) is 17.8% (inactive). The figures for the inhibition in [7], in assay [8] and in assay [14] were -4.19% (inactive), 4.1% (inactive) and 2.75% (inactive), respectively. The growth inhibition in assay [9] is -2.24% (inactive); in assay [10], -6.3% (inactive). Further, the viability increase in [11] was -2.89% (inactive). The RAM network inhibition in assay [15] is 4.64% (inactive).
